# Reference: PubChem BioAssay (NCATS)
# Inconclusive results are not listed. Entries that show only a call come without a potency. Calls of active or inactive are those of the source. Unless noted, calls follow the shape of the full dose curve.
# Experiments:
# [1] = biological target: Bile acid receptor (Homo sapiens) (UniProt Q96RI1); test: qHTS assay for small molecule agonists of farnesoid X receptor signaling (AID 588527); settings: HEK293T FXR-UAS-bla, beta-lactamase ratio, 16 h; activation: stronger effect = higher value; also: series mostly up to about 77 µM
# Chain of Bile acid receptor (Homo sapiens) (Q96RI1 whole entry, looked up): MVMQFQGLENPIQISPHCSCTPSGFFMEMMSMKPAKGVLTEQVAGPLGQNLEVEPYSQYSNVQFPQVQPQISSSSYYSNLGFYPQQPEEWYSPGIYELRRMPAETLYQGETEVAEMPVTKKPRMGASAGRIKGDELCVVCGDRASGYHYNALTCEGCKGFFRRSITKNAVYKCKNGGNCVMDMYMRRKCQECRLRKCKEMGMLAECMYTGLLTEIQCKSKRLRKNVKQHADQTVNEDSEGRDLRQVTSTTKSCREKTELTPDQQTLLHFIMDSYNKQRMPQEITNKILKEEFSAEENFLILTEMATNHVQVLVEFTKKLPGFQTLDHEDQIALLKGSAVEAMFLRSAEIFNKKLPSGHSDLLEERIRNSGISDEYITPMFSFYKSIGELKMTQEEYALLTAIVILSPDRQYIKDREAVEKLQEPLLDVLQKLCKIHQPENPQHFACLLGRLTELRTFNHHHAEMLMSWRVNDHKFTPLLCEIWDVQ
# Summary of the method: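 Agonist-mode beta-lactamase reporter in GeneBLAzer FXR-UAS-bla HEK293T cells, titration up to 92 uM, 16 h exposure at 37 C, CCF4 fluorescence. Response scaled to DMSO (0%) and 100 uM chenodeoxycholic acid (100%), then Hill-fitted for EC50 and efficacy.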
# [2] = biological target: Peroxisome proliferator-activated receptor delta (Homo sapiens) (UniProt Q03181); test: qHTS assay for small molecule agonists of peroxisome proliferator-activated receptor delta signaling (AID 588534)
# Chain of Peroxisome proliferator-activated receptor delta (Homo sapiens) (Q03181 whole entry, looked up): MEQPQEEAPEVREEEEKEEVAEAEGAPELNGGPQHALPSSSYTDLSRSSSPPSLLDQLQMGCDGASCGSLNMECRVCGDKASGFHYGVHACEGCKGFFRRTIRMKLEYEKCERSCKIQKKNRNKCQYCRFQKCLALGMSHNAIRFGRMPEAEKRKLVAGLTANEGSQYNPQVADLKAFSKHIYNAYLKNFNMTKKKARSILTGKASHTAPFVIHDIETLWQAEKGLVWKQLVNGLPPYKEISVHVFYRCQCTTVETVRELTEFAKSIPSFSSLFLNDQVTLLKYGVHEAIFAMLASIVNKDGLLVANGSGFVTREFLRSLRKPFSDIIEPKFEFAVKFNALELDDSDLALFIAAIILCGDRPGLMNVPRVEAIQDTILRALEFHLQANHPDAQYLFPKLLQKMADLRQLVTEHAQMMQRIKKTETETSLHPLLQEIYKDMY
# Summary of the method: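 Titration series tested in agonist mode on beta-lactamase reporter cells; 18 hrs at 37 C after a 5 hr pre-incubation. Readout: CCF4 fluorescence, 2 hrs RT. Hill equation gives EC50 and maximal response.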
# [3] = qHTS for Inhibitors of the Functional Ribonucleoprotein Complex (vRNP) of Lassa (LASV) Arenavirus: LASV Primary Screen - GLuc reporter signal (AID 1347082; calls by dose curve; tested in HEK293 reporter line; also: series mostly up to about 57 µM; nearly all actives have a fitted effect of over 60% in size)
# [4] = qHTS for Inhibitors of the Functional Ribonucleoprotein Complex (vRNP) of Lassa (LASV) Arenavirus: Viability assay - alamar blue signal for LASV Primary Screen (AID 1347083; calls by dose curve; tested in HEK293 reporter line; also: series mostly up to about 57 µM; nearly all actives have a fitted effect of over 80% in size)
# [5] = qHTS for Inhibitors of the Functional Ribonucleoprotein Complex (vRNP) of Lymphocytic Choriomeningitis Arenaviruses (LCMV): Viability assay - alamar blue signal for LCMV Primary Screen (AID 1347085; calls by dose curve; tested in HEK293 reporter line; also: series mostly up to about 57 µM; nearly all actives have a fitted effect of over 80% in size)
# [6] = biological target: Nucleoprotein (Lymphocytic choriomeningitis virus (strain Armstrong)) (UniProt P09992); test: qHTS for Inhibitors of the Functional Ribonucleoprotein Complex (vRNP) of Lymphocytic Choriomeningitis Arenaviruses (LCMV): LCMV Primary Screen - GLuc reporter signal (AID 1347086); also: series mostly up to about 57 µM; nearly all actives have a fitted effect of over 70% in size
# Chain of Nucleoprotein (Lymphocytic choriomeningitis virus (strain Armstrong)) (P09992 whole entry, looked up): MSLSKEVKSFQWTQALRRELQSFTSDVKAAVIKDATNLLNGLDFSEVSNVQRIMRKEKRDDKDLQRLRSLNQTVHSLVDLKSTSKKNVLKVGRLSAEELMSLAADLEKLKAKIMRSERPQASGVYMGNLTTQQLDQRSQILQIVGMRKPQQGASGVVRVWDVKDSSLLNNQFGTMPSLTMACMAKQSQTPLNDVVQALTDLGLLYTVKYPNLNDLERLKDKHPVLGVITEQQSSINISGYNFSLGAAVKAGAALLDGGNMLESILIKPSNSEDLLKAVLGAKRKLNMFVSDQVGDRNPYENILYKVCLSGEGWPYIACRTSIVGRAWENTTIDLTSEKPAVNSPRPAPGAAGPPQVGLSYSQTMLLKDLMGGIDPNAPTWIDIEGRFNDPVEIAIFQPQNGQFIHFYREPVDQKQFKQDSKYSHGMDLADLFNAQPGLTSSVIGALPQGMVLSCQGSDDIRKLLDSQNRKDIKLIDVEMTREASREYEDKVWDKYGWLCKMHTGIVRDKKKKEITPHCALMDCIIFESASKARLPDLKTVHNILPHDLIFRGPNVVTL
# [7] = biological target: Estrogen receptor (Homo sapiens) (UniProt P03372); test: qHTS assay for small molecule agonists of estrogen receptor alpha signaling (AID 588514); also: nearly all actives have a fitted effect of over 70% in size
# Summary of the method: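 Read-out: CCF4 fluorescence from a beta-lactamase reporter in ER-alpha-UAS-bla HEK 293 cells after 18 hrs of compound exposure at 37 C. Normalized to 20 nM 17-beta-estradiol (100%) and DMSO (0%).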
# [8] = biological target: Bile acid receptor (Homo sapiens) (UniProt Q96RI1); test: qHTS assay for small molecule antagonists of farnesoid X receptor signaling (AID 588526)
# Summary of the method: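 Concentration-response titrations were fitted to the Hill equation for half-maximal inhibition and maximal response, with data normalised to 50 uM chenodeoxycholic acid and DMSO control wells. Cells: FXR-UAS-bla HEK293T, dialyzed FBS.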
# [9] = biological target: Glucocorticoid receptor (Homo sapiens) (UniProt P04150); test: qHTS assay for small molecule agonists of glucocorticoid receptor signaling (AID 588532; active = well fitted curve in the direction sought with a large enough effect in the signal ratio, with a control signal flat; the % refers to the signal ratio); settings: HeLa MMTV-bla, beta-lactamase ratio, agonist, 18 h; stronger effect = higher value; percent of dexamethasone control, DMSO zero
# Chain of Glucocorticoid receptor (Homo sapiens) (P04150 whole entry, looked up): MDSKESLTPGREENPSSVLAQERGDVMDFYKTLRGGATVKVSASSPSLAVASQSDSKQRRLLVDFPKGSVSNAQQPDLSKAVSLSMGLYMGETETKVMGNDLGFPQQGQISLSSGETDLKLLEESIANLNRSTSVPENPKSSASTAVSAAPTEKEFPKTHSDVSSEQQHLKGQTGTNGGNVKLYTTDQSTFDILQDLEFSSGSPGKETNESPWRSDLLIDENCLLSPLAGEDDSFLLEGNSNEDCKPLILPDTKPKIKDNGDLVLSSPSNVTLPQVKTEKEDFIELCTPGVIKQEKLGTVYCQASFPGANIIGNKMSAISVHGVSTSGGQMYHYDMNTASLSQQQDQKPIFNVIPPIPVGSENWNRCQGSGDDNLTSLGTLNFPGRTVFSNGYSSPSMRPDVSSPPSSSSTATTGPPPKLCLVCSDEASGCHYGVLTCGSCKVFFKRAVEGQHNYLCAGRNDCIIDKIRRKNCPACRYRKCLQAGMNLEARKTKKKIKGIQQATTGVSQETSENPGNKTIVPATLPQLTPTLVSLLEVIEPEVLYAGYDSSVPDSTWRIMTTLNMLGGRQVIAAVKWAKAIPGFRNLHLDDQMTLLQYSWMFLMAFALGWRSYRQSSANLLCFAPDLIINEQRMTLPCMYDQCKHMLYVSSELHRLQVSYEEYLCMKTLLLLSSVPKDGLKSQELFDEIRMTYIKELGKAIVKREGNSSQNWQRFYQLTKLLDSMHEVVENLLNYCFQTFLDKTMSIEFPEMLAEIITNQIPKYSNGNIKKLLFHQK
# Summary of the method: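 Stimulation of a glucocorticoid response element-driven beta-lactamase gene was measured in HeLa cells. Responses were scaled between DMSO basal and 0.1 uM dexamethasone, then fitted for half-maximal stimulation.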
# [10] = biological target: Glucocorticoid receptor (Homo sapiens) (UniProt P04150); test: qHTS assay for small molecule antagonists of glucocorticoid receptor signaling (AID 588533; active = well fitted inhibition curve with a large enough effect in the signal ratio, with a control signal flat, not every such curve was filed as active; the % refers to the signal ratio;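 also: cells stimulated with 2 nM dexamethasone as agonist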)
# Summary of the method: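 Antagonist-mode qHTS: compound titrations added to GRE-bla HeLa cells, then dexamethasone 2 nM final; 18 h, 37 C. CCF4 FRET fluorescence normalized to dexamethasone and DMSO; IC50 from Hill fit.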
# [11] = qHTS assay for small molecule antagonists of peroxisome proliferator-activated receptor delta signaling (AID 588535; active = well fitted inhibition curve with a large enough effect in the signal ratio, with a control signal flat, not every such curve was filed as active; the % refers to the signal ratio;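 as to max response: cells co-treated with a PPAR-delta agonist as stimulator during compound exposure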); settings: HEK293T PPARd-UAS-bla, beta-lactamase FRET ratio, 18 h; 460 nm channel
# Summary of the method: (§1)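 Compounds tested in titration on PPAR-delta-UAS-bla HEK293T cells grown in charcoal/dextran-stripped serum (2%); beta-lactamase activity read via CCF4 emission at 460 and 530 nm.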
# [12] = biological target: Peroxisome proliferator-activated receptor delta (Homo sapiens) (UniProt Q03181); test: as above
# Summary of the method: as §1
# [13] = biological target: Peroxisome proliferator-activated receptor gamma (Homo sapiens) (UniProt P37231); test: qHTS assay for small molecule agonists of peroxisome proliferator-activated receptor gamma signaling (AID 588536; active = well fitted curve in the direction sought with a large enough effect in the signal ratio, with a control signal flat, not every such curve was filed as active; the % refers to the signal ratio)
# Chain of Peroxisome proliferator-activated receptor gamma (Homo sapiens) (P37231 whole entry, looked up): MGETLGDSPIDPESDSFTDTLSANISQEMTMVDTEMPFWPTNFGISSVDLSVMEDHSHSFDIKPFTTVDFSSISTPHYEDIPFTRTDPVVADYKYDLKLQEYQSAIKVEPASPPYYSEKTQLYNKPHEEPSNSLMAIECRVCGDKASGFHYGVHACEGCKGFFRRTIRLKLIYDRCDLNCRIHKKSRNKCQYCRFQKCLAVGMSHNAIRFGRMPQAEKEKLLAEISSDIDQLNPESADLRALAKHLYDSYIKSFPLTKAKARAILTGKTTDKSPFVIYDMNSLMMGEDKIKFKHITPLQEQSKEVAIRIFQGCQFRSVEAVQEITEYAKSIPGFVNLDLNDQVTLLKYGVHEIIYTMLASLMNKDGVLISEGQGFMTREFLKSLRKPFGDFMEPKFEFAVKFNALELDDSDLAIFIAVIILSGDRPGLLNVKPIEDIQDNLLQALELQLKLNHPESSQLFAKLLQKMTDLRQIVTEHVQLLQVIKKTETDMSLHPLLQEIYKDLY
# Summary of the method: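 This is an agonist-mode beta-lactamase reporter assay in HEK293 PPAR-gamma-UAS-bla cells with 1% charcoal/dextran FBS. Compound titrations ran 16 h at 37 C before CCF4 detection. EC50 and efficacy are Hill fits scaled to 2 uM rosiglitazone (100%) and DMSO basal.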
# [14] = biological target: Peroxisome proliferator-activated receptor gamma (Homo sapiens) (UniProt P37231); test: qHTS assay for small molecule antagonists of peroxisome proliferator-activated receptor gamma signaling (AID 588537; active = well fitted inhibition curve with a large enough effect in the signal ratio, with a control signal flat, not every such curve was filed as active; the % refers to the signal ratio;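 also: reporter cells co-stimulated with 50 nM rosiglitazone agonist during compound treatment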)
# Summary of the method: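 HEK293 cells, PPAR-gamma-UAS-bla, 3000/well. Pre-incubation 6-6.5 h, 37 C. Compound titration with rosiglitazone 50 nM final, 16 h. CCF4 dye, 2 h RT, dual-emission fluorescence.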
# [15] = biological target: Vitamin D3 receptor (Homo sapiens) (UniProt P11473); test: qHTS assay for small molecule antagonists of vitamin D receptor signaling (AID 588541);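 also: receptor activated by calcitriol during compound treatment; series mostly up to about 77 µM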
# Chain of Vitamin D3 receptor (Homo sapiens) (P11473 whole entry, looked up): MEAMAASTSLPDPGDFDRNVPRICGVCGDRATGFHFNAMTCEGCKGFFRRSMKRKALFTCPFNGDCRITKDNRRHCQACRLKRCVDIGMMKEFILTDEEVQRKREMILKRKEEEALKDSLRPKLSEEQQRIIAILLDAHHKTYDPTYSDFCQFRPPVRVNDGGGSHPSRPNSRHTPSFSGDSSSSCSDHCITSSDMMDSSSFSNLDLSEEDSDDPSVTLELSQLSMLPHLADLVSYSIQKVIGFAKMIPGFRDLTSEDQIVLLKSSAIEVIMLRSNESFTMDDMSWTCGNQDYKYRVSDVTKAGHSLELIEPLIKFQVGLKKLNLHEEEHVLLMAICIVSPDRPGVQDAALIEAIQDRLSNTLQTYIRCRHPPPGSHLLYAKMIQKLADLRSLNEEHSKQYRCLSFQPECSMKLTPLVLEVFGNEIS
# Summary of the method: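 VDR-UAS-bla HEK293T cells (2000/well, 2% charcoal-stripped FBS) were treated with titrated compounds plus 1-alpha,25-dihydroxyvitamin D3 (50 nM or 3 nM final) for 16 h at 37 C. CCF4 beta-lactamase fluorescence was read; Hill fits gave IC50.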
# [16] = biological target: Vitamin D3 receptor (Homo sapiens) (UniProt P11473); test: qHTS assay for small molecule agonists of vitamin D receptor signaling (AID 588543)
# Summary of the method: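 β-lactamase reporter, VDR-UAS-bla HEK293T, agonist mode. Cells plated 5 h at 37 °C, compound titration 16 h at 37 °C, CCF4 dye 2 h RT, ratio 460/530 nm. Hill fit → EC50, efficacy vs 50 nM 1α,25-(OH)2D3.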
# [17] = qHTS assay for small molecule agonists of retinoid X receptor alpha signaling (AID 588544); settings: HEK293T RXRa-UAS-bla, beta-lactamase reporter, 18 h; 530 nm emission
# [18] = biological target: Retinoic acid receptor RXR-alpha (Homo sapiens) (UniProt P19793); test: as above
# Chain of Retinoic acid receptor RXR-alpha (Homo sapiens) (P19793 whole entry, looked up): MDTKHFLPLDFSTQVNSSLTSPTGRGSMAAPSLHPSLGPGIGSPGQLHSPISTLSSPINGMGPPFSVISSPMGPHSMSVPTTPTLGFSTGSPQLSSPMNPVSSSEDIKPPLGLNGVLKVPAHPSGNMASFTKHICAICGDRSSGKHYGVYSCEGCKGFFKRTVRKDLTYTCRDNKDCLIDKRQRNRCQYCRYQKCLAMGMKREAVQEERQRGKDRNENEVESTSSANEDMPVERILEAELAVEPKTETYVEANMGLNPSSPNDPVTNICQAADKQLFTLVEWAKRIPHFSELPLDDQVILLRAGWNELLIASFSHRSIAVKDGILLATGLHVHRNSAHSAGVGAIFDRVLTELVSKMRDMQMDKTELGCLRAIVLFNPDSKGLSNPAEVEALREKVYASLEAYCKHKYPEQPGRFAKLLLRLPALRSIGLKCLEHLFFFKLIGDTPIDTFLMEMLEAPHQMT
# [19] = biological target: Thyroid hormone receptor beta (Homo sapiens) (UniProt P10828); test: qHTS assay for small molecule agonists of thyroid hormone receptor beta signaling (AID 588545)
# Chain of Thyroid hormone receptor beta (Homo sapiens) (P10828 whole entry, looked up): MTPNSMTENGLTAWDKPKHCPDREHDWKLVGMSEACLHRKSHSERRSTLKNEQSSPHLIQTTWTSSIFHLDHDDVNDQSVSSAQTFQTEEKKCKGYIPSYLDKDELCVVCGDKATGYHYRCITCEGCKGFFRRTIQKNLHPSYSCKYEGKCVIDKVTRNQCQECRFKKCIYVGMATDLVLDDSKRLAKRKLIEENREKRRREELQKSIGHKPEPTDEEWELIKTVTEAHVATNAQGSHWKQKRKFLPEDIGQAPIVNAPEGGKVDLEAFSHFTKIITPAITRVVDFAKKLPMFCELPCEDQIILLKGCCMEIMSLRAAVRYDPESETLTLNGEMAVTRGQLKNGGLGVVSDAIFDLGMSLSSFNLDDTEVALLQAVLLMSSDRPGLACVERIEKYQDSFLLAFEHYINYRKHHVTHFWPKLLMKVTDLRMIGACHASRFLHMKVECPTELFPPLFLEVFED
# Summary of the method: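 Compounds were tested as agonists in TR-UAS-bla-GripTite HEK 293 cells. After 18 hrs at 37 C, CCF4 substrate was added and fluorescence read after 2 hrs at room temperature.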
# [20] = qHTS assay for small molecule antagonists of retinoid X receptor alpha signaling (AID 588546; active = well fitted inhibition curve with a large enough effect in the signal ratio, with a control signal flat, not every such curve was filed as active; the % refers to the signal ratio;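 also: cells stimulated with 9-cis-retinoic acid as agonist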); settings: HEK293T RXRa-UAS-bla, beta-lactamase ratio, antagonist mode; measured here: W530 green channel, cytotoxicity proxy
# Summary of the method: (§2)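 Beta-lactamase reporter inhibition, read as CCF4 fluorescence ratio (ex 405, em 460/530 nm) after 2 h at RT. HEK293T UAS-bla cells, 2500/well, were stimulated with 9-cis-RA at 500 or 100 nM final alongside test compound for 18 h at 37 C.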
# [21] = biological target: Retinoic acid receptor RXR-alpha (Homo sapiens) (UniProt P19793); test: as above; settings: HEK293T RXRa-UAS-bla, beta-lactamase ratio, antagonist mode
# Summary of the method: as §2
# [22] = qHTS assay for small molecule agonists of the antioxidant response element (ARE) signaling pathway (AID 651741; active = well fitted activation curve with a large enough effect in the signal ratio; the % refers to the signal ratio)
# Summary of the method: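 Beta-lactamase reporter expression driven by the antioxidant response element in HepG2 cells was detected by fluorescence with LiveBLAzer B/G FRET substrate (2 h, room temperature) following 16 h compound treatment at 37 C.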
# [23] = qHTS assay for small molecule activators of the nuclear factor-kappa B (NF-kB) signaling pathway (AID 651749; active = well fitted activation curve with a large enough effect in the signal ratio; the % refers to the signal ratio; also: series mostly up to about 77 µM); settings: NF-kB-bla ME-180 cells, beta-lactamase FRET ratio, 16 h; activation: stronger effect = higher value
# Summary of the method: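 Beta-lactamase reporter expression, controlled by NF-kB response elements in ME-180 cells, was quantified fluorometrically via FRET disruption; cells at 2,000/well had been incubated with 23 nL test compound for 16 hr.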
# [24] = qHTS assay for environmental chemicals that activate the Aryl hydrocarbon Receptor (AhR) signaling pathway (AID 651777; active = well fitted curve in the direction sought with a large enough effect; an effect the other way counts as inactive or inconclusive; also: nearly all actives have a fitted effect of over 15% in size); settings: 1A2-DRE human hepatoma cells, luciferase, 24 h; activation: stronger effect = higher value
# Summary of the method: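 Reporter gene assay: hepatoma cells with DRE/CYP1A2-luciferase, 24 hr compound incubation at 37 C, 5% CO2, luminescence after One-Glo (30 min, RT).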
# [25] = biological target: Peroxisome proliferator-activated receptor alpha (Homo sapiens) (UniProt Q07869); test: qHTS assay for small molecule agonists of the peroxisome proliferator-activated receptor alpha (PPARalpha) signaling pathway (AID 651778; active = well fitted curve in the direction sought with a large enough effect; an effect the other way counts as inactive or inconclusive); settings: PathHunter PPARalpha complementation, chemiluminescence, 6 h; stronger effect = higher value
# Chain of Peroxisome proliferator-activated receptor alpha (Homo sapiens) (Q07869 whole entry, looked up): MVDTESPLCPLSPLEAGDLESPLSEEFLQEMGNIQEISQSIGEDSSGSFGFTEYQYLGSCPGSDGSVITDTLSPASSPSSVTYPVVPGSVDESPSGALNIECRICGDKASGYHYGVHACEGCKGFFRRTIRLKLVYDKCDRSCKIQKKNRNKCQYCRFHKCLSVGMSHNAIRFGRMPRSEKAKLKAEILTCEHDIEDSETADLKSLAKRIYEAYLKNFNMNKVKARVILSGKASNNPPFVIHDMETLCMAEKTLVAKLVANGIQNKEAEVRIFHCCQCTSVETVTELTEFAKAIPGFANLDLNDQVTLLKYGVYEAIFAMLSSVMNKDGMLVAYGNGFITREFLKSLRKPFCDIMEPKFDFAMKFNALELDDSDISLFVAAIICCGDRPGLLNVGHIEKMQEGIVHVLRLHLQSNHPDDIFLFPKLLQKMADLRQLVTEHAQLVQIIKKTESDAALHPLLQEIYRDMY
# Summary of the method: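 Cells plated at 2,000/well and held overnight at 37 C, 5% CO2, then compound added by pin tool for 6 hr; after PathHunter detection reagent and 60 min at room temperature, chemiluminescence from enzyme complementation was read.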
# [26] = qHTS assay for small molecule agonists of the antioxidant response element (ARE) signaling pathway measured by Nrf2-dependant transcriptional activity - cell viability counter screen (AID 720653; active = well fitted curve in the direction sought with a large enough effect in the repeat runs; an effect the other way counts as inactive or inconclusive); settings: ARE-bla HepG2 viability, CellTiter-Glo ATP luminescence, 16 h; max response: stronger effect = lower value
# Summary of the method: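 ARE-bla HepG2 cells (2,000/well) rested 5 hrs at 37C/5% CO2, then exposed to compounds in DMSO for 16 hrs. Viability was read in the same wells as intracellular ATP by luminescence, 30 min at room temperature after reagent addition.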
# [27] = qHTS assay for cell viability of HEK293 cells (AID 743288; active = well fitted curve in the direction sought with a large enough effect; an effect the other way counts as inactive or inconclusive; also: nearly all actives have a fitted effect of over 50% in size); settings: ATP luminescence (CellTiter-Glo), 18 h; max response: stronger effect = lower value
# Summary of the method: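 ATP luminescence (CellTiter-Glo) reports metabolically competent cell number after parental HEK293 cells, 2,000/well, were treated with DMSO-dissolved compounds for 18 h at 37 C; reagent incubation 30 min, room temperature.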
# [28] = qHTS assay for cell viability of the p53RE-bla HCT-116 cell line (AID 743292; active = well fitted curve in the direction sought with a large enough effect; an effect the other way counts as inactive or inconclusive; also: nearly all actives have a fitted effect of over 55% in size)
# Summary of the method: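 ATP-based luminescence, 16 h compound exposure at 37 C, p53RE-bla HCT-116 cells at 4,000/well.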
# [29] = biological target: Nuclear receptor subfamily 1 group I member 2 (Rattus norvegicus) (UniProt Q9R1A7); test: qHTS assay for small molecule activators of the rat pregnane X receptor (rPXR) signaling pathway (AID 651751; call rule not given here); settings: rPXR reporter cells, luciferase (One-Glo), 24 h
# [30] = qHTS assay for small molecule activators of the human pregnane X receptor (PXR) signaling pathway (AID 720659; call rule not given here)
smiles,measurement,setting,value
CC(=O)/C=C/C1C(C)=CCCC1(C)C (stereo not drawn),activation,[1],2.64% (inactive)
same,Potency,[2],inactive
same,Potency,[3],inactive
same,Potency,[4],inactive
same,Potency,[5],inactive
same,Potency,[6],inactive
COC(=O)CCCC(=O)OC,activation,[1],-3.54% (inactive)
same,Potency,[2],inactive
same,Potency,[3],inactive
same,Potency,[4],inactive
same,Potency,[5],inactive
same,Potency,[6],inactive
CC1=C(/C=C/C(C)=C/C=C/C(C)=C\C=O)C(C)(C)CCC1,activation,[1],25.7% (inactive)
same,Potency,[2],inactive
same,Potency,[3],inactive
same,Potency,[4],inactive
same,Potency,[5],inactive
same,Potency,[6],inactive
CCOP(=S)(OCC)SCSCC,Potency,[7],inactive
same,Potency,[8],inactive
same,activation,[1],1.79% (inactive)
same,activation,[9],-1.34% (inactive)
same,Potency,[10],inactive
same,Potency,[2],inactive
same,max response,[11],1.66%
same,outcome,[12],inactive
same,outcome,[13],inactive
same,Potency,[14],inactive
same,outcome,[15],inactive
same,Potency,[16],inactive
same,max response,[17],-8.57%
same,outcome,[18],inactive
same,Potency,[19],inactive
same,max response,[20],-4.53%
same,max response,[21],-2.19% (inactive)
same,Potency,[22],inactive
same,activation,[23],-1.47% (inactive)
same,activation,[24],2.07% (inactive)
same,max response,[25],-0.311% (inactive)
same,max response,[26],6.11% (inactive)
same,max response,[27],-10.1% (inactive)
same,outcome,[28],inactive
same,Potency,[3],inactive
same,Potency,[4],inactive
same,Potency,[5],inactive
same,Potency,[6],inactive
same,max response,[29],5.3% (inactive)
same,outcome,[30],inactive
